From PubChem BioAssay
Inconclusive results are not listed. Active and inactive are the calls of the source. Rule as the data show it, unless noted: active = inhibition above about 30%; inactive = the rest.

Key:
[1] = reduced viability of SK-BR-3 breast cancer cells – cell-based, 24 h, human, pilot screen (AID 572;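 active = viability at or below 10% of carrier control in both of two separate runs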;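 also: compound exposure lasted between 18 and 24 h rather than exactly 24 h; 100% = carrier-treated control wells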); conditions: SK-BR-3 viability, CellTiter-Glo luminescence, at 10 µM, stronger effect = lower value
[2] = MRP1 drug-resistance reversers in H69AR cells – cell-based, doxorubicin co-treatment, pilot screen (AID 601;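 active = viability loss from added drug above about 55%, and viability with drug at most 40%, in both replicates, limit read from the data, passing the limit was not always enough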); conditions: CellTiter-Glo, 72 h, at 10 µM; for differential viability (reversal): stronger effect = higher value
[3] = yeast transport mutant growth inhibition pilot in 384-well plates, post-Golgi transport modulator project (AID 636; in the data active = inhibition above about 31%); conditions: absorbance 615 nm, about 18 h, stronger effect = higher value
[4] = growth suppression of yeast trafficking mutant, preliminary HTS, modulators of trafficking downstream of Golgi apparatus project, 1536-format plate, OD 615 nm (AID 637); conditions: yeast transport mutant growth, absorbance 615 nm, 18 h; stronger effect = higher value
[5] = H69AR cell proliferation blockers – human, duplicate replicates, primary screen (AID 580;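 active = viability at or under a set limit in both replicates, limit being median viability minus 3 SD, cut at about 48% in these data, passing the limit was not always enough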;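 also: 100% = mean luminescence of untreated wells and 0% = no signal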); conditions: H69AR lung tumor cells viability, ATP luminescence, 72 h; at 10 µM; stronger effect = lower value
[6] = S. cerevisiae growth inhibition in permissive medium (OD615), pilot counter-assay for S. cerevisiae lifespan shortening project, permissive growth control (AID 705;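 active = growth inhibition above 25% in both replicates, a cutoff set 3 SD above the mean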); conditions: OD615, 24 h, at 10 µM, stronger effect = higher value
[7] = S. cerevisiae growth inhibition in restrictive medium, OD615, pilot screen, restrictive growth control, yeast lifespan reduction project (AID 706;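 active = growth inhibition above a set limit, 3 SD over mean compound inhibition, in both replicates, cut at about 43% in these data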;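 also: modified DeaD lifespan yeast strain shifted to restrictive glucose medium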); conditions: OD615, 48 h, at 10 µM, stronger effect = higher value
[8] = doxorubicin toxicity protection in MRP-1 cells – H69AR cells, CellTiter-Glo, duplicate, MRP-1 activator project, pilot screen (AID 807;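 active = viability increase at or above a cutoff of the median across tested compounds plus 3 SD, cut at about 8.5% in these data, passing the limit was not always enough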;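 also: compound pretreatment 18-22 h then 72 h combined with doxorubicin; 0% = doxorubicin alone and 100% = vehicle without doxorubicin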); conditions: H69AR viability with doxorubicin, CellTiter-Glo luminescence; at 10 µM; stronger effect = higher value
[9] = viability of HCT116 without oncogenic beta-catenin – human colon tumor cells, pilot screen (AID 823;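 active = cell viability at or below a set limit in both duplicate runs, the limit being the all-compound median minus 4 SD, cut at about 23% in these data, passing the limit was not always enough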;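 also: 0% = wells killed by 20 µM Hyamine and 100% = untreated DMSO cell wells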); conditions: HCT116 beta-catenin knockout viability, CellTiter-Glo, 60 h; at 10 µM; stronger effect = lower value
[10] = viability of PTEN-null HCT116 cells – cell-based, HCT116 clonal line, CellTiter-Glo, pilot screen (AID 824;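 active = viability at or below 27.92% in each of two runs, the all-compound median minus 4 SD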;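 also: 0% = 20 µM Hyamine control and 100% = vehicle cell control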); conditions: HCT116 PTEN-deleted viability, 60 h, at 10 µM, stronger effect = lower value
[11] = RAM pathway blockade in budding yeast – dse1pr::URA3 reporter, 5-FOA selection, pilot screen (AID 869;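 active = inhibition over a set limit, the all-compound mean plus 3 SD, in both replicate runs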;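 also: 0% = DMSO wells with no growth and 100% = 10 µM 1-NA-PP1 with full growth; RAM network block rescues cells from 5-FOA so hits raise OD615 growth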); conditions: S. cerevisiae dse1pr::URA3 5-FOA growth, OD615, 2 d; at 10 µM; stronger effect = higher value; strain carries analog-sensitive mutant Cbk1 kinase
[12] = H69AR cells + 2 uM doxorubicin, measured here: viability with 2 uM doxorubicin, stronger effect = lower value
[13] = H69AR cells, compound alone cytotoxicity

SMILES	viability [1]	differential viability (reversal) ([2]; H69AR cells + 2 uM doxorubicin)	viability [2, 12] [%]	viability [2, 13] [%]	inhibition [3]	inhibition [4]	viability [5]	growth inhibition [6]	growth inhibition [7]	viability increase [8]	viability [9]	viability [10]	inhibition [11]
Cc1ccc2[nH]c3c(c2c1)CN(C(=O)CN1CCN(c2cccc(C)c2C)CC1)CC3	79% (inactive)	-6.55% (inactive)	37.6	31	0% (inactive)	4.36% (inactive)	–	–	–	–	–	–	–
CCOC(=O)c1cc(-c2ccc(Cl)s2)nc2c1c(C)nn2C	66.5% (inactive)	-26.2% (inactive)	62	35.8	-1.45% (inactive)	-0.82% (inactive)	–	–	–	–	–	–	–
COc1ccc(Cl)cc1C(=O)NCCc1ccc(S(=O)(=O)NC(=O)NC2CCCCC2)cc1	116% (inactive)	-9.18% (inactive)	103	93.5	0.26% (inactive)	-1.33% (inactive)	93.5% (inactive)	–	–	–	–	–	–
CCc1oc2ccccc2c1C(=O)c1cc(Br)c(O)c(Br)c1	95% (inactive)	-23.2% (inactive)	102	79	-0.52% (inactive)	54.7% (active)	79% (inactive)	–	–	–	–	–	–
CC(C)Cn1c2c(c(O)c(C(=O)Nc3ncccc3O)c1=O)CCCC2	91% (inactive)	-10.7% (inactive)	63.1	52.4	-2% (inactive)	-2.91% (inactive)	–	–	–	–	–	–	–
Clc1ccc(C2=Nn3c(nnc3-c3n[nH]c4c3CCC4)SC2)cc1Cl	102% (inactive)	-12.1% (inactive)	21.1	9	-6.58% (inactive)	6.77% (inactive)	9% (active)	–	–	–	–	–	–
C(=C\c1ccccc1)/CSc1nnc(-c2ccccn2)n1Cc1ccco1	84% (inactive)	-46.8% (inactive)	68.2	21.4	-6.53% (inactive)	-0.16% (inactive)	21.4% (active)	–	–	–	–	–	–
CO[C@H]1C[C@@H]2CC[C@@H](C)[C@@](O)(O2)C(=O)C(=O)N2CCCC[C@H]2C(=O)O[C@H]([C@H](C)C[C@@H]2CC[C@@H](O)[C@H](OC)C2)CC(=O)[C@H](C)C=C(C)[C@@H](O)[C@@H](OC)C(=O)[C@H](C)C[C@H](C)C=CC=CC=C1C	113% (inactive)	1.46% (inactive)	65.7	67.1	93.6% (active)	82.2% (active)	67.1% (inactive)	–	–	–	–	–	–
CCN(CC)S(=O)(=O)c1ccc2[nH]cc(C(=O)NCCC3=CCCCC3)c(=O)c2c1	138% (inactive)	-40.9% (inactive)	44.3	3.36	-6.4% (inactive)	-0.65% (inactive)	3.36% (active)	–	–	–	–	–	–
O=C(Nc1ccc2oc(Cc3ccc(Cl)cc3)nc2c1)c1cccnc1	103% (inactive)	-41.5% (inactive)	79.4	37.9	-1.73% (inactive)	-0.55% (inactive)	37.9% (active)	–	–	–	–	–	–
O=C(CNCCC1=CCCCC1)Nc1ccccc1N1CCCCC1	102% (inactive)	-5.31% (inactive)	66.9	61.6	-1.08% (inactive)	6.51% (inactive)	–	–	–	–	–	–	–
CCC(=O)Oc1ccc(C(CC)C(CC)c2ccc(OC(=O)CC)cc2)cc1 (stereo not drawn)	112% (inactive)	-16.4% (inactive)	102	85.8	-5.32% (inactive)	-1.33% (inactive)	85.8% (inactive)	–	–	–	–	–	–
CCCCn1c(SCc2ccc(Cl)cc2)nc2c1c(=O)[nH]c(=O)n2C	80% (inactive)	6.03% (inactive)	70.7	76.7	-4% (inactive)	0.73% (inactive)	76.7% (inactive)	–	–	–	–	–	–
C=C(CC)C(=O)c1ccc(OCC(=O)O)c(Cl)c1Cl	86% (inactive)	0.86% (inactive)	48.5	49.4	-2.47% (inactive)	-0.5% (inactive)	–	–	–	–	–	–	–
Cc1cccn2c(=O)c3cc(C(=O)NC4CCCC4)c(=N)n(C4CCCC4)c3nc12	107% (inactive)	15.5% (inactive)	12.1	27.6	-8.49% (inactive)	0.81% (inactive)	27.6% (active)	–	–	–	–	–	–
COC(=O)c1ccccc1NC(=O)Cn1c(-c2nonc2N)nc2ccccc21	70.5% (inactive)	-10.4% (inactive)	26.1	15.7	1.07% (inactive)	-4.84% (inactive)	15.7% (active)	–	–	–	–	–	–
O=C(O)c1ccc2c3c(ncnc13)-c1ccccc1C2=O	60.5% (inactive)	-19.5% (inactive)	99.8	80.3	5.51% (inactive)	1.67% (inactive)	80.3% (inactive)	–	–	–	–	–	–
COc1ccccc1NC(=O)c1oc2ccccc2c1NC(=O)c1cc(OC)c(OC)c(OC)c1	56.5% (inactive)	-18.4% (inactive)	35.3	16.9	-3.33% (inactive)	-2.1% (inactive)	16.9% (active)	–	–	–	–	–	–
CC(=O)Nc1ccccc1OCC(=O)c1cc(C)n(Cc2cccs2)c1C	92% (inactive)	-4.4% (inactive)	90.2	85.8	-3.01% (inactive)	-3.45% (inactive)	85.8% (inactive)	–	–	–	–	–	–
COc1cc2c(C#N)c(N3CCN(c4ccccc4OC)CC3)nc(N)c2c(N)n1	110% (inactive)	4.45% (inactive)	63.3	67.8	-0.26% (inactive)	5.9% (inactive)	67.8% (inactive)	–	–	–	–	–	–
Cc1ccc(-c2cc(C(F)F)nc(NCC3CCCO3)n2)cc1 (stereo not drawn)	86% (inactive)	6.21% (inactive)	94.2	100	1.56% (inactive)	-5.25% (inactive)	100% (inactive)	-12.2% (inactive)	-9% (inactive)	2.09% (inactive)	66.4% (inactive)	71.6% (inactive)	1.38% (inactive)
